Assay outcomes (PubChem BioAssay)
This is a sample that favours compounds with a hit; in the whole collection about 1.4% have one here.
PTHR1 ag – agonists of human PTHR1 parathyroid hormone receptor. Q03431. HEK293 GP2 PTHR1 cells, GloSensor cAMP luminescence, 1 h. Potency, µM (highest dose often 115 µM), for the others: at the highest dose activation, actives largely listed as activators. 0.075% of 410,000 active; also: potency is read from the fitted curve at half-maximal effect; nearly all actives have a fitted effect of over 55% in size
Target sequence (Q03431 whole entry, looked up): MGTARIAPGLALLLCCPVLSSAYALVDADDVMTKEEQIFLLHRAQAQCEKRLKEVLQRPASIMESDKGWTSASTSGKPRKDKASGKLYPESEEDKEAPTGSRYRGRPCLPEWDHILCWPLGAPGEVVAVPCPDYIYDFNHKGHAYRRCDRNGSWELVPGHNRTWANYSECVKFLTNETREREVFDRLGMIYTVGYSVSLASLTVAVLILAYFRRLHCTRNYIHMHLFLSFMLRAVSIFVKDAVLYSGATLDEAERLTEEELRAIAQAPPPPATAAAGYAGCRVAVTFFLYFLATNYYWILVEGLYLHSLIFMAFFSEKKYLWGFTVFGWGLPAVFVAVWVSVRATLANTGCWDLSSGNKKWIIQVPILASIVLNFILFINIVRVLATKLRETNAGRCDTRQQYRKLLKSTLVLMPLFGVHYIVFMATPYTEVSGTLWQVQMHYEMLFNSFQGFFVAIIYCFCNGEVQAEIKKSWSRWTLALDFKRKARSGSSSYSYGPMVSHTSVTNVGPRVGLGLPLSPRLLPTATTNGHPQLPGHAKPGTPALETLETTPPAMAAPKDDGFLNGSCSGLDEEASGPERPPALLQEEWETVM
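HEK-293-derived GP2 cells expressing PTHR1 and a GloSensor cAMP reporter, 3,000/well, plated overnight, given luciferin plus IBMX (each 0.5 mM as added) for 1 h at 37 °C, then compound for 1 h at 37 °C. Luminescence was read after 15 min at room temperature.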
RXFP1 ag – activates the human relaxin receptor RXFP1; 0.3% of 370,000 active; Q9HBX9; Potency, µM (highest dose often 57.5 µM), inactives show at the highest dose activation, actives largely listed as activators; HEK293T-RXFP1 cAMP TR-FRET, 30 min; response scale: percent of porcine relaxin response, buffer zero; AID 2676; also: potency is read from the fitted curve at half-maximal effect; % is scaled to controls: 0 for no effect and ±100 for the full control effect; nearly all actives have a fitted effect of over 60% in size
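cAMP rise read by TR-FRET after 30 min, 37C compound exposure (up to 58 uM) in RXFP1-transfected HEK293 cells with Ro 20174 present. EC50 from Hill-equation fits, with 29 nM porcine relaxin as 100% and buffer as basal.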
GRP78 ERSR act – induces the endoplasmic reticulum stress response in human glioma cells | U87-MG GRP78 promoter luciferase reporter, 16 h | Potency, µM, for the others: top-dose activation, actives largely listed as activators | 0.02% of 420,000 active; also: potency is read from the fitted curve at half-maximal effect; series mostly up to about 76 µM; % of control where 0% means no effect; nearly all actives have a fitted effect of over 35% in size
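Stably transfected U87-MG glioma cells carrying a GRP78-based luciferase sensor; 16 h compound incubation. Luminescence end-point read 10 min after Bright-Glo addition at room temperature.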
KCNH2 3.1 inh – blocks the human KCNH2 3.1 channel isoform; U2OS KCNH2 3.1, thallium flux FluxOr; stronger effect = lower value; activity change, % (tested at about 1.8 µM); 0.95% of 340,000 active;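 active = maximum activity change below -70%; inconclusive = maximum activity change from -70% to -50%; inactive = maximum activity change above -50%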;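 also: thallium influx rate constant from kinetic fluorescence after stimulation buffer; % is scaled to controls: 0 for no effect and ±100 for the full control effect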
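U2OS cells transduced with KCNH2 3.1 mutant virus (1.77 x 10^8 /mL, 4 h), plated overnight at 37 C, loaded 45 min with FluxOr dye plus Red40 quencher. Thallium flux rate constant from kinetic reads after stimulation buffer, normalised to controls.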
RXFP1 antag – antagonists of human relaxin receptor RXFP1. 0.59% of 350,000 active. activity change, negative = inhibition, % at 57.5 µM. HEK293-RXFP1, relaxin-stimulated cAMP HTRF, 30 min; stronger effect = lower value. Q9HBX9;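 active = activity change of -60% or lower, but not beyond a set lower limit; inconclusive = change between -60% and -40%, or beyond the set limit; inactive = change above -40%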; also: % is scaled to controls: 0 for no effect and ±100 for the full control effect
hERG WT inh – inhibitors of human wildtype KCNH2 potassium channel | AID 720551 | Q12809 | 0.37% of 340,000 active | activity change, % at 1.84 µM | U2OS, BacMam KCNH2, thallium flux FluxOr; stronger effect = lower value;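 active = maximum activity change below -70%; inconclusive = maximum activity change between -70% and -50%; inactive = maximum activity change above -50%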; also: % is scaled to controls: 0 for no effect and ±100 for the full control effect
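U2OS cells transduced with wild-type KCNH2 virus are loaded with FluxOr dye for 45 min, and thallium flux is measured in kinetic reads before and after stimulation buffer. Rate constants are normalized to DMSO controls.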
* = called active by the depositor; i = inactive; ? = inconclusive; / = not tested or not shown; [ ] = dose if it differs, or a comment. Unless noted, calls follow the shape of the dose curve; as a rule, active = well fitted curve in the direction sought with a large enough effect; inconclusive = small, poorly fitted or top-dose-only effect, or another doubt; inactive = no such curve, though single readings can be large; an effect the other way counts as inactive or inconclusive.

SMILES	PTHR1 ag	RXFP1 ag	GRP78 ERSR act	KCNH2 3.1 inh	RXFP1 antag	hERG WT inh
O=C(Oc1ccc2c(c1)OCC2=O)c1ccc(Cl)cc1	-9%	0%	-9%	-13	-60*	-4
CCN1CCCC(NC(=O)c2cc([N+](=O)[O-])ccc2OC)C1 (stereo unspecified)	-12%	1%	-1%	1	/	-5
COc1ccc(OC)c(NC(=O)c2ccc3c(SCC(=O)O)c4c(nc3c2)CCCC4)c1	-21%	-2%	0%	/	/	/
Cc1ccnc(NC(=O)CNC(=O)c2ccccc2Br)c1	0%	-2%	11%	-1	0	-71*
CCCCCn1c(N2CCN(Cc3ccccc3)CC2)nc2c1c(=O)[nH]c(=O)n2C	-14%	-1%	-3%	-75*	-5	?
COc1ccccc1C1Nc2ccccc2NC2=C1C(=O)CC(C)(C)C2 (stereo unspecified)	i	1%	0%	-194*	6	-129*
COc1cc(NS(=O)(=O)c2ccc3[nH]c(=O)oc3c2)cc(OC)c1	-16%	1%	-6%	-71*	8	20
Cc1ccccc1C(=O)Nn1cnnc1	i	0%	-3%	6	2	1
Nc1cccc2c1C(=O)N(CC(=O)NC13CC4CC(CC(C4)C1)C3)C2=O	-24%	7%	-3%	7	0	-105*
COC(=O)[C@H](CC(C)C)NC(=O)N1CCCCC1	i	0%	-1%	-126*	9	0
CCCCNc1c(-c2ccc(SC(C)CC)cc2)nc2ccccn12 (stereo unspecified)	-41%	16%	-2%	?	/	-16
CN1CCC(N(C)CC(=O)Nc2cccc(Oc3ccccc3)c2)CC1	-8%[57.5 µM]	1%	-2%	-95*	-4	-2
CC1(C(=O)NS(=O)(=O)c2ccccc2Cl)CCN1C(=O)Cc1ccccc1Cl (stereo unspecified)	-19%	/	-4%	/	/	/
O=C(NCc1ccccc1Cl)C1CCN(S(=O)(=O)N2CCCC2)CC1	i	-5%	-5%	10	4	-7
O=C(c1cccc(C(F)(F)F)c1)C1CCCN(Cc2cccc(OCCO)c2)C1 (stereo unspecified)	i	1%	-4%	13	-38	16
N#Cc1c(-c2ccccc2)nc(SCC(=O)Nc2ccccc2)[nH]c1=O	23%	26%	-2%	18	7	-5
CCCCCC(O)(c1ccccc1)C(CN1CCOCC1)c1ccccc1 (stereo unspecified)	-9%	0%	-1%	-16	-64*	-6
N#Cc1c(N2CCN(C(=O)c3ccccc3Cl)CC2)nc(-c2ccccc2)c2c1CCCC2	-10%	0%	-6%	-27	-12	-283*
COc1cc2c(cc1OC)/C(=C/C(=O)c1ccc(OC)c([N+](=O)[O-])c1)NCC2	-8%	2%	-4%	3	4	-12
O=C(NC1CCSC1)c1cccc(Cl)c1 (stereo unspecified)	-1%	-1%	2%	12	11	2
Nc1c(-c2cccc(Cl)c2)cnn1-c1ccccc1	-20%	0%	5%	-88*	10	-6
CCOc1ccc(NC(=O)CN2C(=O)CSC2=O)cc1	-28%	-1%	1%	-90*	0	-18
CCCCCCSc1ccc(-c2nc3ccc(C)cn3c2NCc2ccccc2)cc1	-17%	9%	-3%	-16	/	10
O=c1[nH]cnc(O)c1C(c1ccc([N+](=O)[O-])cc1)c1c(O)nc[nH]c1=O	i	2%	-5%	-181*	8	-4
C=CCn1c(Sc2ncc([N+](=O)[O-])s2)n[nH]c1=O	-37%	4%	-14%	-4	-80*	7
SMILES	PTHR1 ag	RXFP1 ag	GRP78 ERSR act	KCNH2 3.1 inh	RXFP1 antag	hERG WT inh
Cc1[nH]c2ccc(C(=O)NCCN3CCCCCC3)cc2c1C	i	-8%	-4%	0	-5	8
COc1cc(CNCCc2c[nH]c3ccccc23)ccc1OCc1ccc(F)cc1	-14%	1%	-12%	-88*	/	-20
COc1ccc2nc(Nc3nc(C)c(C(C)=O)s3)sc2c1	-28%	6%	?	-17	-70*	3
C=CCc1cc(Cl)ccc1OCCOCCNC(C)CC (stereo unspecified)	i	-3%	-2%	-5	?	23
COc1ccc(S(=O)(=O)NCCc2cn3nc(C)c(C)nc3n2)cc1C	-14%	11%	1%	8	3	-4
CCCN(Cc1nnc(-c2ccccc2Cl)o1)C(=O)c1cc2ccccc2o1	i	3%	-3%	-9	19	-10
Cc1ccc(Nc2nc(N)nc(CN3CCN(Cc4ccc5c(c4)OCO5)CC3)n2)cc1	-11%	0%	-1%	-80*	-12	-44
O=C(Cn1sc2ccccc2c1=O)NC12CC3CC(CC(C3)C1)C2	-7%	1%	-6%	-34	-37	5
O=C(NCCCc1ccccc1)c1nn(-c2ccccc2F)nc1CO	-12%	-4%	-3%	/	-25	/
CCOP1(=O)OCC2OC(n3cnc4c(N)ncnc43)C(O)C2O1 (stereo unspecified)	i	10µM*	3%	5	32	-8
O=C(c1cc(-c2cccc(O)c2)on1)N1CCCC1	-3%	4%	-9%	-188*	-13	-228*
CC(=O)Nc1ccc(N2CCN(C(=O)c3cccs3)CC2)cc1	i	-1%	-3%	-16	1	-8
COc1ccc(C(=O)NCCN2CCN(C(=O)c3ccc(OC)c(OC)c3)CC2)cc1OC	-9%	3%	-4%	5	-7	-8
O=C1c2cccc(OCC(=O)N3CCCc4ccccc43)c2CCN1Cc1cccnc1	-33%	0%	-5%	4	1	12
COc1ccc(NC(=O)c2ccc(-c3ccccc3)cc2)cc1S(=O)(=O)N1CCOCC1	-26%	6%	-4%	-71*	-15	1
CN1CCC(Oc2ccccc2Sc2ccccc2)CC1	-20%	1%	1%	5	-21	-71*
COc1ccc(CN2CCN(Cc3ccc(C)cc3)CC2)c(OC)c1	i	1%	-7%	-5	-7	8
O=C(CSc1nnc(-c2ccco2)c(-c2ccco2)n1)c1ccccc1	-9%	27%	1%	-5	-97*	-5
